# Bioassay records: PubChem, Broad Institute
# CFTR F508del cor = correctors of CFTR F508del function in bronchial epithelial cells; CFBE cells, YFP halide quenching; stimulated with forskolin plus potentiator P3; % fluorescence drop versus neutral controls; activity (quench increase), % at 7.58 µM; 350,000 tested, 0.36% active; AID 720511;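 active = mean added fluorescence quench of at least 8% versus neutral control, with both replicates also reaching 8%; inconclusive = only one of the mean or replicate conditions met; inactive = mean below 8% and not both replicates reaching 8%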;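 note: cells transiently co-express mutant CFTR-F508del with the halide-sensitive YFP; corrector assay measuring rescue of mutant channel to the surface after 24 h compound exposure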
# GSIS activator = primary screen for activators of insulin secretion dependent on glucose, INS-1E cells, GLuc reporter luminescence. 370,000 tested, 0.61% active. INS-1E GLuc reporter insulin secretion, 2-3 h. activation, % at 16.6 µM;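 active = lowest replicate activation of at least 40%, so every replicate reaches that level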;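 note: 0% = median of neutral control wells and 100% = median of IBMX positive control wells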
# Wnt bcat act = activates Wnt/beta-catenin signaling in a reporter cell assay. activation, % at 9.35 µM. activator, plate reader. 300,000 tested, 1.2% active; in the data active = activation above about 30%, passing the limit was not always enough; inconclusive = no clear call, values can overlap the other calls;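 note: 0% = neutral control wells and 100% = positive control wells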
# MITF act = activators of MITF-driven TRPM1 promoter activity in SK-MEL-5 cells. SK-MEL-5 TRPM1-promoter luciferase, 24 h; % of positive control, neutral wells = 0. activation, % at 12.5 µM. 300,000 tested, 0.75% active. AID 588334;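 active = mean activation of at least 80% with every replicate also reaching 80%; inconclusive = mean reaches 80% but some replicate falls short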;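 note: 0% = neutral control wells and 100% = parthenolide positive control wells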
# Env fusion inh = HIV envelope-mediated fusion inhibition; HeLa-JRFL Env/CEM21 cell fusion, luciferase; inhibition, % at 12.3 µM; 360,000 tested, 1.1% active; AID 651610;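 active = mean replicate inhibition score of at least 50 and every replicate individually at or above 50; inconclusive = only one of the two criteria met; inactive = mean below 50 and not all replicates reaching 50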;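 note: 0% = plate neutral controls and 100% = maraviroc near 300 nM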
# * = called active by the depositor; i = inactive; u = inconclusive; x = no result shown; [ ] = dose if it differs, or a comment. Sampled rows, rich in hits. Any-hit rate of the full collection: about 2.7%.
SMILES,CFTR F508del cor,GSIS activator,Wnt bcat act,MITF act,Env fusion inh
CC(=O)CSc1nnc(-c2ccc3c(c2)OCO3)o1,x,x,19,x,-47
O=S(=O)(c1cccc(F)c1)N1CC[C@@H]2[C@H](CO)Nc3ccc(C#Cc4cccc(F)c4)cc3[C@@H]21,-1,19,x,x,x
CC(C)NC(=O)Nc1ccc2c(c1)C(=O)N([C@H](C)CO)C[C@@H](C)[C@@H](CN(C)C(=O)CCC(F)(F)F)OCCCC[C@@H](C)O2,-1,25,x,x,79*[16.7 µM]
CC1(C)CC[C@]2(C(=O)O)CC[C@]3(C)C(=CC[C@@H]4[C@@]5(C)CC[C@H](O[C@@H]6O[C@H](C(=O)O)[C@@H](O)[C@H](O[C@@H]7OC[C@H](O)[C@H](O)[C@H]7O)[C@H]6O)C(C)(C)[C@@H]5CC[C@]43C)[C@@H]2C1,-1,200*,-12,-1,-30
COC(=O)C1=C(C)N(Cc2cccc(C(F)(F)F)c2)C(=NCc2ccc(C(F)(F)F)cc2)NC1c1ccccc1 (stereo not drawn),2,501*,-21,x,31
CC1CCC(=O)N(CCSc2ccccc2)CC1 (stereo not drawn),-3,9,33*,87*,-30
c1ccc2c(N3CCCCC3)nc(N3CCCC3)nc2c1,x,52*,-5,x,-9
Cc1ccccc1C(=O)N[C@H](C(=O)N1CCC[C@H]1C(=O)NCc1ccccc1)c1ccccc1,0,x,0,x,56*
O=C(OCCN1CCOCC1)C(c1ccccc1)c1ccccc1,x,x,x,-10,x
O=C(c1ccc([N+](=O)[O-])cc1)N1CCCC1,3,8,-1,8,-25
C[C@@H]1CN([C@H](C)CO)C(=O)Cc2cc(NC(=O)Nc3ccccc3)ccc2O[C@@H]1CN(C)S(C)(=O)=O,-1,8,x,x,x
CN1c2ccc(-c3cccc(F)c3)cc2[C@@H]2[C@@H](CCN2S(=O)(=O)c2cccc(F)c2)[C@H]1CO,-1,-36,x,x,x
C(=C\c1nnc(-c2cccs2)o1)/c1ccccc1,0,7,-2,123*,x
CCCCOC(=O)C[N+](C)(C)CCOC1CC2CCC1(C)C2(C)C (stereo not drawn),-1,-12,-3,-11,103*
COc1ccc2c3c([nH]c2c1)[C@H](CO)N(C(=O)C1CCCC1)CC31CN(C(=O)NC(C)C)C1,-2,4,x,x,x
CCSc1nnc(NC(=O)c2cccnc2)s1,x,7,x,4,-8
CC(=O)Nc1ccc(-c2nc3cc(Cl)ccc3o2)cc1,5,23,18,x,-255
Cc1ccc(/C=N/c2sc3c(c2C#N)CCCCC3)o1,x,x,x,25,x
O=C(O)C[C@H]1C[C@@H]2c3cc(NC(=O)C4CCOCC4)ccc3O[C@@H]2[C@@H](CO)O1,-1,12,x,x,-27[16.7 µM]
CO[C@H]1CN(C)C(=O)c2ccc(NC(=O)Nc3ccc(Cl)cc3)cc2OC[C@@H](C)NC[C@@H]1C,0,-5,x,x,x
COc1ccccc1OCCSc1nc2ccccc2c(=O)[nH]1,x,-4,44*,52,-21
Clc1ccccc1-c1nc(-c2ccccc2)n[nH]1,x,x,64*,49,-133
COc1ccc(CCNC(=O)CSc2ccccc2)cc1OC,x,73*,x,1,16
Nc1nc(-c2ccc(NC(=O)c3ccco3)cc2)cs1,1,x,42*,-6,-33
COc1ccc(C#Cc2ccc([C@H]3[C@H]4CN(C(=O)c5ccncc5)CCCCN4[C@H]3CO)cc2)cc1,9.3*,-14,x,x,x
SMILES,CFTR F508del cor,GSIS activator,Wnt bcat act,MITF act,Env fusion inh
O=C(C[C@H]1CC[C@@H]2[C@H](COC[C@H](O)CN2C(=O)c2ccncc2)O1)NCc1ccc(-c2ccccc2)cc1,2,7,x,x,x
CCSc1nnc(NC(=O)c2csc3c2CCCC3)s1,x,119*,x,22,x
C[C@H](CO)N1C[C@H](C)[C@@H](CN(C)Cc2ccc(C(=O)O)cc2)OCCCC[C@H](C)Oc2ccc(NC(=O)Nc3ccc4c(c3)OCO4)cc2C1=O,2,-8,x,x,-5[16.7 µM]
Cc1cc(C(=O)NCCc2ccccc2)ccc1[N+](=O)[O-],-3,-6,17,92*,x
Cc1c(Cl)cccc1NC(=O)CSc1nnc(C)n1CC1CCCO1 (stereo not drawn),0,-1,5,-4,10
O=c1[nH]c(/C=C/c2ccccc2F)nc2ccccc12,9.8*,6,7,13,i
C[C@H](CO)N1C[C@H](C)[C@@H](CN(C)C(=O)c2ccc3c(c2)OCO3)Oc2cc(-c3cncnc3)ccc2S1(=O)=O,5,18,x,x,9[16.7 µM]
C[C@@H](NC(=O)C[C@H]1C[C@H]2c3cc(NC(=O)NC4CCCC4)ccc3O[C@H]2[C@H](CO)O1)c1ccccc1,1,5,x,x,12[16.7 µM]
COc1ccc(C(=O)NCCOc2ccccc2Cl)c(OC)c1OC,4,-21,u,89*,-26
CCCN(C)C[C@@H]1Oc2cc(-c3ccccc3C)ccc2S(=O)(=O)N([C@@H](C)CO)C[C@@H]1C,2,9,x,x,-5[16.7 µM]
COc1ccc(NC(=S)NC(=NS(=O)(=O)c2ccc(Cl)cc2)c2ccccc2)cc1,1,x,13,57,-163
COC(=O)C[C@H]1CC[C@@H]2[C@H](COc3ccc(NS(=O)(=O)c4ccc(F)cc4)cc3C(=O)N2C)O1,1,-5,x,x,-1[16.7 µM]
Cc1noc(C)c1NC(=O)N(C)C[C@H]1OCCCC[C@@H](C)Oc2ccc(N(C)C)cc2C(=O)N([C@H](C)CO)C[C@H]1C,-4,-9,x,x,-36[16.7 µM]
CCOc1ccc(/C=N/NC(=O)CC(=O)NCc2ccccc2)cc1,2,-1,-2,2,-5
Cc1ccc(NC(=O)C(=O)NCc2ccccn2)cc1,x,7,20,85*,-6
O=S(=O)(Nc1nc2ccccc2nc1Nc1cccc(S(=O)(=O)N2CCCCC2)c1)c1ccccc1,8,-22,-4,-16,77*
C[C@@H]1CN([C@H](C)CO)S(=O)(=O)c2ccc(C#C[C@@H](C)O)cc2O[C@H]1CN(C)C(=O)Nc1ccccc1,-1,0,x,x,-35[16.7 µM]
COc1cccc(S(=O)(=O)N[C@@H]2CC[C@@H](CCn3cc(-c4ccc(F)cc4)nn3)O[C@H]2CO)c1,1,-5,x,x,17[16.7 µM]
Cc1ccc(-c2nnc(-c3ccc4ccccc4c3)o2)cc1,-1,x,13,48,-12
COc1ccc2nc3ccccc3nc2c1NC(=O)c1ccc(Cl)cc1Cl,x,87*,x,14,3
O=C1S/C(=C\c2cccs2)C(=O)N1c1ccc(O)cc1,-2,1,44*,98*,-113
CCC(=O)Nc1ccc2c(c1)OC[C@H](C)N(CC1CCOCC1)C[C@H](C)[C@H](OC)CN(C)C2=O,1,5,x,x,-28[16.7 µM]
c1ccc(OCCSc2nnnn2-c2ccccc2)cc1,x,x,x,90*,x
O=[N+]([O-])c1ccc(C(=S)N2CCCC2)cc1,2,1,37*,-6,7
Cc1ccc(N(Cc2cc(=O)[nH]c3ccccc23)C(=O)CCl)c(C)c1,3,10,-3,-61,55*
COc1ccc(-c2nn(C)c(=O)c3ccccc23)cc1NC(=O)COc1ccc(C)cc1,x,-25,0,-19,57*
